# Results from PubChem BioAssay AID1835 (Johns Hopkins Ion Channel Center, 2009).
# The campaign covered roughly 2,400 compounds. About 750 (31%) were called active. The list shows a part of the results. Values without a mark were called inactive.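 Rule for the calls: active = median signal gain over dofetilide-blocked control wells reaching their mean plus 3 SD, so readout 1 at least 0; inactive = the rest.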
# Target: Voltage-gated inwardly rectifying potassium channel KCNH2 (Homo sapiens) (UniProt Q12809)
# Sequence (Q12809 whole entry, looked up): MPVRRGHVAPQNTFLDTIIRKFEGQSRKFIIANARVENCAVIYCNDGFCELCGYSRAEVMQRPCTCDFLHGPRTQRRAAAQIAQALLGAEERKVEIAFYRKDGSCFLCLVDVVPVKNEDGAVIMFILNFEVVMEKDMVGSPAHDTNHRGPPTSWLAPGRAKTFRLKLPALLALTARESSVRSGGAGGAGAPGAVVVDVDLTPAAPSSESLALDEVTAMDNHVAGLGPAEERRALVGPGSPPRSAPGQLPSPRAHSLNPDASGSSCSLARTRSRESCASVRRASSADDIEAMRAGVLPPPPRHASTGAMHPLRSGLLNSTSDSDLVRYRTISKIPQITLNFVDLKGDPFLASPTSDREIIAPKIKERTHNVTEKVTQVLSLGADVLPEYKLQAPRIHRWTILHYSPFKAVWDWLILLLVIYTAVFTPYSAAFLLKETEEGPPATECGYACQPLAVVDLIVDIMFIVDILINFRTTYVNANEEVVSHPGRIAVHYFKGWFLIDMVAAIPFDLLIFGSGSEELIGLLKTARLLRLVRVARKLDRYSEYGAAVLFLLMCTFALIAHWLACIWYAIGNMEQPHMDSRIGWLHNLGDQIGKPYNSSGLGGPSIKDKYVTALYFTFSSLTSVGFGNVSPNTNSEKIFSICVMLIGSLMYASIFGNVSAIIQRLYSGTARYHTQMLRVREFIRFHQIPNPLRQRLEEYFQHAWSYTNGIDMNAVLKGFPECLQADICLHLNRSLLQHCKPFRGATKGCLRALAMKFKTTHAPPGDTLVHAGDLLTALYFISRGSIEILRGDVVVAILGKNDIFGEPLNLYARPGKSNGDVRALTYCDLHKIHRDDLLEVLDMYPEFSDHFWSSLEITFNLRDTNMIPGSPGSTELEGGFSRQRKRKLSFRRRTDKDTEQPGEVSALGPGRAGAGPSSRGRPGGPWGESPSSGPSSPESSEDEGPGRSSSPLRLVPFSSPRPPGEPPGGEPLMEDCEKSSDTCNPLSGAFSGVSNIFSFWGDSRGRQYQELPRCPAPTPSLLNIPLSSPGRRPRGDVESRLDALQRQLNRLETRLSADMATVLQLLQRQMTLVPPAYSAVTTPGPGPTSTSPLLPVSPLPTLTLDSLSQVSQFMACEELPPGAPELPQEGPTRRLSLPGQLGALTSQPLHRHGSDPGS
# Assay: modulators restoring hERG flux under dofetilide – cell-based, thallium flux, duplicate retest, dofetilide IC70, confirmation (AID 1835)
# Settings: hERG cell line, FluxOR thallium flux, dofetilide-blocked; at 10 µM; hits give high values
row,Structure (SMILES),"activity increase over dofetilide control, less the hit threshold"
1,CCOC(=O)C1C(c2ccccc2)C(C(=O)OCC)C1c1ccccc1 (configuration not stated),-6%
2,C/C(CC(=O)Nc1ccccn1)=N\NC(=O)C(=O)Nc1cccc(Cl)c1C,-6%
3,CCOP(=O)(OCC)C(NC(=O)c1ccc(OC)c(OC)c1)c1ccccc1 (configuration not stated),-14%
4,CSc1nc(C)c(Cc2ccccc2)c(=O)[nH]1,-20%
5,O=C(CNC1CCCCCC1)Nc1ccccc1N1CCOCC1,-12%
6,O=C(NCc1cccnc1)Nc1ccc2c(c1)OCO2,-19%
7,Cc1cccc(N2CCN(C(=O)CNC(=O)c3cccc([N+](=O)[O-])c3)CC2)c1C,13% (active)
8,CC(C)[C@H](NC(=O)OC(C)(C)C)C(=O)NCC1CCC(C(=O)N[C@@H](Cc2ccccc2)C(=O)O)CC1 (some centres not stated),-5%
9,C=CCn1c(O)c(N=NC(=S)Nc2ccccc2F)c2cc(S(=O)(=O)N3CCOCC3)ccc21,0%
10,O=C(O)c1ccc(CNC(=O)C23CC4CC(CC(C4)C2)C3)cc1,-3%
11,O=c1ccn(CCCBr)c(=O)[nH]1,-8%
12,O=c1c(C(c2ccc(O)cc2)c2c(O)nc3n(c2=O)CCS3)c(O)nc2n1CCS2,3% (active)
13,CSC(=S)N/N=C(\C)c1ccccc1,35% (active)
14,O=C(CCc1ccc(S(=O)(=O)N2CCCCC2)cc1)c1nnc(-c2ccccc2)o1,-14%
15,CS(=O)(=O)N(CCc1ccccc1)CC(=O)N1CCN(c2ccc(F)cc2)CC1,-9%
16,S=C(NCCc1ccccc1)N/N=C/c1c(Cl)cccc1Cl,-12%
17,COc1ccc(-c2cc(=O)oc3cc(OCC(C)=O)ccc23)cc1,-27%
18,C/C(=N/NC(=O)c1sc(NS(=O)(=O)c2ccccc2)nc1C)c1sc(N)nc1C,-15%
19,Cc1c(OC(C)C(=O)NCCN2CCOCC2)ccc2c3c(c(=O)oc12)CCC3 (configuration not stated),3% (active)
20,Cc1onc(-c2ccccc2)c1C(=O)NC(=S)Nc1sc2c(c1C#N)CCC(C)C2 (configuration not stated),24% (active)
21,O=C1CCCN1C(=O)COc1ccccc1[N+](=O)[O-],-13%

row,Structure (SMILES),"activity increase over dofetilide control, less the hit threshold"
1,COc1cc(NC(=O)c2ccccc2OCc2ccccc2)cc(OC)c1OC,-16%
2,Cc1ccc(NC(=S)NC(=O)c2cncc(Br)c2)cc1Cl,-13%
3,CCCOc1ccc(-c2c(=O)n(O)c3ccccc3[n+]2[O-])cc1,51% (active)
4,Cc1ccc(/C=C/C(=O)c2ccccc(=O)c2O)c(C)c1,22% (active)
5,CC12CCC(C(=O)NCc3ccc4c(c3)OCO4)(CC1=O)C2(C)C (configuration not stated),5% (active)
6,C=CCn1c(O)c(N=NC(=S)Nc2ccc(OC)c(Cl)c2)c2ccccc21,7% (active)
7,O=C(CSc1cccc2cccnc12)N/N=C/c1cccnc1,-19%
8,COc1ccc(C(=O)NC(=S)N(C)C2CCCCC2)cc1Br,-5%
9,O=c1c2cc(Cl)ccc2nc(-c2ccc([N+](=O)[O-])cc2)n1O,16% (active)
10,CC(C)c1ccc2c(c1)c(SC(C)(C)C)c(CC(C)(C)C(=O)O)n2Cc1ccc(Cl)cc1,-9%
11,Cc1cccc(N2C(=O)C(O)=C(C(=O)c3cccs3)C2c2cccc(Oc3ccccc3)c2)n1 (configuration not stated),-12%
12,Cc1ccc(S(=O)(=O)Nc2c(C)[nH]c(=O)[nH]c2=O)cc1C,-13%
13,COc1ccc(C(=O)NC(=S)N2CCC(C)CC2)cc1Br,26% (active)
14,CCC(=O)NC(c1cccs1)c1ccc2cccnc2c1O (configuration not stated),-8%
15,C/C(CCC12CC3CC(CC(C3)C1)C2)=N\NC(N)=S,0%
16,S=C(NCCc1ccccc1)NCCN1CCOCC1,-10%
17,CCC1(C)Cc2c(sc3[nH]c(=S)n(Cc4ccccc4)c(=O)c23)CO1 (configuration not stated),30% (active)
18,CCc1nc(C)ccc1OCC(=O)N1CCc2c([nH]c3ccccc23)C1c1ccccn1 (configuration not stated),-24%
19,CC(OC(=O)c1cc2c(s1)CCCCC2)C(=O)NC(N)=O (configuration not stated),-5%
20,COc1cccc(-c2nnc(Nc3nc4c(F)cccc4s3)o2)c1,9% (active)
21,CCCCn1nnc(NC(=O)Cc2ccc(Cl)cc2)n1,-3%

row,Structure (SMILES),"activity increase over dofetilide control, less the hit threshold"
1,CCOC(=O)C1CCN(S(=O)(=O)c2cccc3nonc23)CC1,2% (active)
2,CC(NC(=O)NC1CCCCC1)c1ccc2c(c1)OCO2 (configuration not stated),1% (active)
3,Cc1ccc(N=Nc2ccc(O)c3ncccc23)cc1,40% (active)
4,C=CCN(CC=C)C(=S)NC(=O)c1ccc(OC)cc1,23% (active)
5,S=c1nc(C2CC2)[nH]c2ccccc12,34% (active)
6,O=C(Nc1ccc(N2CCOCC2)cc1)c1ccc(S(=O)(=O)N2CCCCC2)cc1,-10%
7,NS(=O)(=O)c1ccc(NC(=O)c2ccc(S(=O)(=O)N3CCc4ccccc43)cc2)cc1,-1%
8,Nc1nc2n(n1)C(=O)CC(c1ccc(Cl)cc1)N2 (configuration not stated),-10%
9,COc1ccccc1/C=C1\SC(=S)N(NS(=O)(=O)c2ccc(C)cc2)C1=O,-20%
10,Cc1ccsc1CN(C(=O)c1ccc([N+](=O)[O-])cc1)C1CCS(=O)(=O)C1 (configuration not stated),-5%
11,Cc1ccc(OC(=O)c2sc3ncn(C)c(=O)c3c2C)cc1,-18%
12,CCn1c(=S)[nH]c2sc3c(c2c1=O)CCCC3,27% (active)
13,CN(C)NC(=O)C(NC(=O)c1ccc(N)cc1)C12CC3CC(CC(C3)C1)C2 (configuration not stated),-10%
14,O=C(O)CCCN1C(=O)C2C3c4ccccc4C(c4ccccc43)[C@@H]2C1=O (some centres not stated),-15%
15,CC(/C=C1\N=C(SCc2ccccc2Cl)SC1=O)=C\c1ccccc1,-9%
16,COc1ccc(S(=O)(=O)N2CCN(C(=O)CNC(=O)c3ccc4c(c3)OCO4)CC2)cc1,-11%
17,CCOc1ccc(C(=O)N/N=C/c2cc([N+](=O)[O-])cs2)cc1,0%
18,COC(=O)Cn1c(=NC(=O)c2sc3ccccc3c2Cl)sc2cc(S(N)(=O)=O)ccc21,-2%
19,CCOC(=O)C1=C(N)Oc2cc(O)ccc2C1c1cccnc1 (configuration not stated),-12%
20,O=C(Nc1ccc(NC(=O)C2CC2)nc1)c1cccs1,-21%
